# Laboratory results reported in PMC7862700, “An all-to-all approach to the identification of sequence-specific readers for epigenetic DNA modifications on cytosine”.
# Legend:
# Assay in all cases: DAPPL (digital affinity profiling via proximity ligation, sequencing); 10 mM Tris-HCl pH 7.5, 50 mM NaCl, 1 mM DTT, 4% glycerol, room temperature, 30 min; GST-TFs on glutathione beads, 16-mer random dsDNA library, 0.1% formaldehyde crosslink after washing; high values mean tight binding
# FEV = target: T1, FEV (Homo sapiens, UniProt Q99581 1-238); conditions: protein: recombinant; tags: N-terminal GST; dsDNA, one strand shown
# T1 sequence: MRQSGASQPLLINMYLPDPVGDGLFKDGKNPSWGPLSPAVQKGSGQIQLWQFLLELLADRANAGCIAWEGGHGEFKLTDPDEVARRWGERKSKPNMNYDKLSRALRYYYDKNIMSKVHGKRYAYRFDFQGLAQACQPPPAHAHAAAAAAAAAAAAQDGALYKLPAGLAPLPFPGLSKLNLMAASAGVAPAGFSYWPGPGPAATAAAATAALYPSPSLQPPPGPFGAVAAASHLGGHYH
# Procedure, shortened: (§1)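 Binding signal is defined as a hexamer's read frequency for one factor over its frequency for the tag-only sample. To obtain reads, GST-fused human transcription factors were expressed in yeast, captured on glutathione beads, barcoded with DNA and pooled with that sample. Pools met 200 nmole of a 16-mer random double-stranded DNA library in Tris/NaCl/DTT/glycerol buffer for 30 min at room temperature before washing, 0.1% formaldehyde crosslinking, proximity ligation (BsaI/T4 ligase, 1 h, 37 °C), PCR and Illumina NextSeq500 sequencing.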
# ETV5 = ETV5 (Homo sapiens, UniProt P41161 1-510); conditions: protein: recombinant; tags: N-terminal GST; dsDNA, one strand shown
# Sequence of ETV5 (P41161 whole entry): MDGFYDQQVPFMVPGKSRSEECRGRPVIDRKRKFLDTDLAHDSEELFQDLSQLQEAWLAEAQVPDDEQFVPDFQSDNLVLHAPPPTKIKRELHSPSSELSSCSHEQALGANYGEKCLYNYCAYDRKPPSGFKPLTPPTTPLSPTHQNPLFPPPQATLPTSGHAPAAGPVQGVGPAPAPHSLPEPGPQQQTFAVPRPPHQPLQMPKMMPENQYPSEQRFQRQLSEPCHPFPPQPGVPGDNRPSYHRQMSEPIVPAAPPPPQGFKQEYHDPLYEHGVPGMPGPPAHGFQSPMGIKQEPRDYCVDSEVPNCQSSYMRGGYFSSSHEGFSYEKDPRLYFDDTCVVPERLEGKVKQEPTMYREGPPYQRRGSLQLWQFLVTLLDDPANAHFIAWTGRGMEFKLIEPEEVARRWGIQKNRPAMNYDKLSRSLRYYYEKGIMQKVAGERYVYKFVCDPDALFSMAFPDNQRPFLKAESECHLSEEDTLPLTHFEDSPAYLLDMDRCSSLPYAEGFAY
# Procedure, shortened: as §1
# HSF1 = HSF1 (Homo sapiens, UniProt Q00613 1-529); conditions: protein: recombinant; tags: N-terminal GST; chain copies: 3; dsDNA, one strand shown
# Sequence of HSF1 (Q00613 whole entry): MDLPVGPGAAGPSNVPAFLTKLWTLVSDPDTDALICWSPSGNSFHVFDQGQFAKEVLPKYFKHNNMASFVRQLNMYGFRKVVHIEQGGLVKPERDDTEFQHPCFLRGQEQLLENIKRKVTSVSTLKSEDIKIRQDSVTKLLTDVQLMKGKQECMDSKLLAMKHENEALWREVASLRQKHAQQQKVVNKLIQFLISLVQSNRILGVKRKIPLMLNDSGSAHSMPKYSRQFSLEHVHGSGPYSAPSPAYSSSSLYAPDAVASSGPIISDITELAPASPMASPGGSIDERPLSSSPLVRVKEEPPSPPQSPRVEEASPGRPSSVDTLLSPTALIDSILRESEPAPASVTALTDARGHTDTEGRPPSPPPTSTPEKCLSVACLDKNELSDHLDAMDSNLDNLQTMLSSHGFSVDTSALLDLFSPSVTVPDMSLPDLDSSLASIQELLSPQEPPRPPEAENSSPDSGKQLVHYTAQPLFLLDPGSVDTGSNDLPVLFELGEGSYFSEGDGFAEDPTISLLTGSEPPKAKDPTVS
# Procedure, shortened: as §1
# SPIC = target: T2, SPIC (Homo sapiens, UniProt Q8N5J4 1-248); conditions: protein: recombinant; tags: N-terminal GST; dsDNA, one strand shown
# T2 sequence: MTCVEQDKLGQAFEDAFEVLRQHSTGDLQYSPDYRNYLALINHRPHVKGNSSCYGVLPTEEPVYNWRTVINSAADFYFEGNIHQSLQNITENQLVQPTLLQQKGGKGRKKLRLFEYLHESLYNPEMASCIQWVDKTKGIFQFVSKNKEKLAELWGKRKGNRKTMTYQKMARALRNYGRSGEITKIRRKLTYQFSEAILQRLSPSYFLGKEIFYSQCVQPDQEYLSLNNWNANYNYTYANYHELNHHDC
# Procedure, shortened: as §1
# ELF4 = ELF4 (Homo sapiens, UniProt Q99607 1-663); conditions: protein: recombinant; tags: N-terminal GST; dsDNA, one strand shown
# Sequence of ELF4 (Q99607 whole entry): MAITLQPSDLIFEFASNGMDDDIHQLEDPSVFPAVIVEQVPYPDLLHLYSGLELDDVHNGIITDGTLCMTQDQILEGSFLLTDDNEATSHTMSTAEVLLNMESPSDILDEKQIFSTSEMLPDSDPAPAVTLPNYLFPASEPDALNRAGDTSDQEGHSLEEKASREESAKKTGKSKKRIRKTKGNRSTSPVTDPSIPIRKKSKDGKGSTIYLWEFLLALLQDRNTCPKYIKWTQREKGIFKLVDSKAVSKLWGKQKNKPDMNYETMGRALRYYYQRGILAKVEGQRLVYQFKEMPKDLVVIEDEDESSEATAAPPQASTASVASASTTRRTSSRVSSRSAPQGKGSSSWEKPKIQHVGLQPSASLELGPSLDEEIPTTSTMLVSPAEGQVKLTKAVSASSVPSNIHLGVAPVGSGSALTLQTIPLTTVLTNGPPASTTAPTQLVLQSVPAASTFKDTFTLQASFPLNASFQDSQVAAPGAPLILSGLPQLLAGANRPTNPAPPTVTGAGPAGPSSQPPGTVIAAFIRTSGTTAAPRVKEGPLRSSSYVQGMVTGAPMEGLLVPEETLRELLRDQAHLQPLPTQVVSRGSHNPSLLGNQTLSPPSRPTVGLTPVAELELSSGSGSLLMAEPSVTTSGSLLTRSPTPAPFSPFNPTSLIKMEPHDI
# Procedure, shortened: as §1
# ELK4 = target: T3, ELK4 (Homo sapiens, UniProt P28324-2 1-405); conditions: protein: recombinant; tags: N-terminal GST; dsDNA, one strand shown
# T3 sequence: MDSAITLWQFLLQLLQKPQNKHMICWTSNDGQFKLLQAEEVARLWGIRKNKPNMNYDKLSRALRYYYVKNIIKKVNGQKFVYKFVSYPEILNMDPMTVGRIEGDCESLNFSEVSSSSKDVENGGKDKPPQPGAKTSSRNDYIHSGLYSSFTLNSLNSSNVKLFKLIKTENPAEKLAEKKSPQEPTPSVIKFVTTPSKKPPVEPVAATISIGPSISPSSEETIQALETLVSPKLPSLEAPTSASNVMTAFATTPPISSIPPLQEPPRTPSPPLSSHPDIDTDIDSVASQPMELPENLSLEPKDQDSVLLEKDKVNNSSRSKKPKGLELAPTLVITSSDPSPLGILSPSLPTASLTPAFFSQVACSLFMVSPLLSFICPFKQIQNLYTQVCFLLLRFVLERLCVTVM
# Procedure, shortened: as §1
# ETV2 = target: T4, ETV2 (Homo sapiens, UniProt O00321 1-342); conditions: protein: recombinant; tags: N-terminal GST; dsDNA, one strand shown
# T4 sequence: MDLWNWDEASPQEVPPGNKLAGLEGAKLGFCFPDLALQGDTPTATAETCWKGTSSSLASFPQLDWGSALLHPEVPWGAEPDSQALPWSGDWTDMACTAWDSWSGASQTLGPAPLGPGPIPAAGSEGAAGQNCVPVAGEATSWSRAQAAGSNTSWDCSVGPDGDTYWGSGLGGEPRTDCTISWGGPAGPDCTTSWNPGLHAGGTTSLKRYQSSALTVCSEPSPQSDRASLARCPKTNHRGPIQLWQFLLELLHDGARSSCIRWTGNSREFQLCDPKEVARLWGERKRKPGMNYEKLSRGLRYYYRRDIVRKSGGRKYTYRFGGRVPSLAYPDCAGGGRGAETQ
# Procedure, shortened: as §1
# ELF3 = target: T5, ELF3 (Homo sapiens, UniProt P78545 1-371); conditions: protein: recombinant; tags: N-terminal GST; dsDNA, one strand shown
# T5 sequence: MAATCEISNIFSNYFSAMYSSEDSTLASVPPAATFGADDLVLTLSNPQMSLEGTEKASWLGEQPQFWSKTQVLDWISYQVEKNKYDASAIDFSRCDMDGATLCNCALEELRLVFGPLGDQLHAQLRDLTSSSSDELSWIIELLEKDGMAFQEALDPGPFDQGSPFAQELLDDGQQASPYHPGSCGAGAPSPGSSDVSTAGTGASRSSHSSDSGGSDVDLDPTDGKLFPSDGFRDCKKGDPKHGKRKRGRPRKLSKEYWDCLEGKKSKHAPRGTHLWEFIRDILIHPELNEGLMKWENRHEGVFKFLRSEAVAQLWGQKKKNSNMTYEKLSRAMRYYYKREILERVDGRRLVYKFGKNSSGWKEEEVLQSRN
# Procedure, shortened: as §1
# CRX = CRX (Homo sapiens, UniProt O43186 1-299); conditions: protein: recombinant; tags: N-terminal GST; dsDNA, one strand shown
# Sequence of CRX (O43186 whole entry): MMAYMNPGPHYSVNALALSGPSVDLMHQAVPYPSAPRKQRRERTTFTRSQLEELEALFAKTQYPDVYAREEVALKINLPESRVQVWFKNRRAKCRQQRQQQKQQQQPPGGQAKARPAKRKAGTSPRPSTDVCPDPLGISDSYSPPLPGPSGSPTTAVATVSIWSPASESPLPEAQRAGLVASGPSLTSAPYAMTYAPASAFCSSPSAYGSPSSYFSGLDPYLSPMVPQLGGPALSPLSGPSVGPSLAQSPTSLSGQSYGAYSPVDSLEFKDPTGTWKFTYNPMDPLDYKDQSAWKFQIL
# Procedure, shortened: as §1
# ETV1 = ETV1 (Homo sapiens, UniProt P50549 1-477); conditions: protein: recombinant; tags: N-terminal GST; dsDNA, one strand shown
# Sequence of ETV1 (P50549 whole entry): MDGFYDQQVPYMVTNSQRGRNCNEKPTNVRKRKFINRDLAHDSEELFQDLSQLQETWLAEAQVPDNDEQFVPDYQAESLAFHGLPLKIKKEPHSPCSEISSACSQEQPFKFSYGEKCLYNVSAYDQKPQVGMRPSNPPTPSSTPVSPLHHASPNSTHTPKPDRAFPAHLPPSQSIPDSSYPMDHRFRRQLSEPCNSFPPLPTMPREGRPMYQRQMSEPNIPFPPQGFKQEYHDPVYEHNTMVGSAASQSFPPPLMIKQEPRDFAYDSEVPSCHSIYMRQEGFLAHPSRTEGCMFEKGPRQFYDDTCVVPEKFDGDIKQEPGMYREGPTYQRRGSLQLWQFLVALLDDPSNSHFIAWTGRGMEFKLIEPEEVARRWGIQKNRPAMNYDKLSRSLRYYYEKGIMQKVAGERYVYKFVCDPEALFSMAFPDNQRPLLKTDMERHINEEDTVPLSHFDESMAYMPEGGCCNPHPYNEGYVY
# Procedure, shortened: as §1
sequence,measurement,setting,value
TTAATA,binding signal,FEV,"1.19 fold enrichment (6-mer frequency, TF over GST control)"
same,binding signal,ETV5,"1.15 fold enrichment (6-mer frequency, TF over GST control)"
same,binding signal,HSF1,"2.09 fold enrichment (6-mer frequency, TF over GST control)"
same,binding signal,SPIC,"1.11 fold enrichment (6-mer frequency, TF over GST control)"
same,binding signal,ELF4,"1.23 fold enrichment (6-mer frequency, TF over GST control)"
same,binding signal,ELK4,"1.08 fold enrichment (6-mer frequency, TF over GST control)"
same,binding signal,ETV2,"1.25 fold enrichment (6-mer frequency, TF over GST control)"
same,binding signal,ELF3,"1.06 fold enrichment (6-mer frequency, TF over GST control)"
same,binding signal,CRX,"3.19 fold enrichment (6-mer frequency, TF over GST control)"
same,binding signal,ETV1,"1.09 fold enrichment (6-mer frequency, TF over GST control)"
